25 compounds from PubChem BioAssay (Tox21) can be followed below.

The nature of assay [1]: qHTS assay to identify aromatase inhibitors - cell viability counter screen (AID 743084).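 Further: cells stimulated with testosterone during compound exposure; nearly all actives have a fitted effect of over 55% in size.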 Further: potency means the concentration at half of the fitted maximal effect. In general terms: Quantitative high-throughput screening tests each substance at several concentrations.
Assay [2] has as its target Aryl hydrocarbon receptor (Homo sapiens) (UniProt P35869). Description: qHTS assay to identify small molecule that activate the aryl hydrocarbon receptor (AhR) signaling pathway (AID 743085). Further: nearly all actives have a fitted effect of over 15% in size. Further: potency means the concentration at half of the fitted maximal effect.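 On activation: HG2L7.5c1 human HepG2 liver cells with stably integrated DRE-driven firefly reporter; series mostly up to about 70 µM.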 In short, it runs like this: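 Compounds were tested in HepG2 hepatocellular carcinoma cells harbouring a stably integrated luciferase gene under control of 20 DREs. Increased reporter signal after 24 h treatment at 37C was taken as AhR activation.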

The nature of assay [3]: qHTS assay to identify small molecule that activate the aryl hydrocarbon receptor (AhR) signaling pathway - cell viability counter screen (AID 743086). Further: nearly all actives have a fitted effect of over 45% in size. Further: potency means the concentration at half of the fitted maximal effect. In short, it runs like this:
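HepG2-AhR-luc (HG2L7.5c1) cells, 4000/well, were preincubated 5 h at 37C, exposed to compound in qHTS format for 24 hr at 37C, then given CellTiter-Fluor for 30 min; viability was read as fluorescence in the reporter wells.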

In assay [4] the target is Peroxisome proliferator-activated receptor gamma (Homo sapiens) (UniProt P37231). Description: qHTS assay to identify small molecule agonists of the peroxisome proliferator-activated receptor gamma (PPARg) signaling pathway (AID 743094; active means well fitted activation curve with a large enough effect in the signal ratio in the repeat runs, not every such curve was filed as active; the % refers to the signal ratio). Summed up:
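Agonist activity was taken from a beta-lactamase reporter (FRET substrate, 1 h at room temperature) in HEK293H cells carrying a PPARg UAS-bla construct. Compounds in DMSO were incubated 17 h at 37C after a 5 h cell pre-incubation.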

Assay [5] shares this target. Description: qHTS assay to identify small molecule antagonists of the peroxisome proliferator-activated receptor gamma (PPARg) signaling pathway (AID 743191; calls by dose curve; further: nearly all actives have a fitted effect of over 30% in size; further: potency means the concentration at half of the fitted maximal effect). Summed up:
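GeneBLAzer PPARg UAS-bla HEK293H cells carrying a UAS-driven beta-lactamase reporter were plated at 3000 cells/well, preincubated 5 h at 37C, then given compound for 17 h at 37C; LiveBLAzer B/G FRET substrate was read after 1 h at room temperature.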

Assay [6] can be described thus: qHTS assay to identify small molecule antagonists of the peroxisome proliferator-activated receptor gamma (PPARg) signaling pathway - cell viability counter screen (AID 743194). Further: nearly all actives have a fitted effect of over 55% in size. Particulars: Potency: co-treated with 50 nM rosiglitazone unless noted. In short, it runs like this:
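PPARg-UAS-bla HEK293H cells were plated, rested 5 h at 37 C, then treated with compounds plus rosiglitazone (50 nM final) for 17 h at 37 C; viability was then read by CellTiter-Glo luminescence after 30 min at room temperature.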

Assay [7] can be described thus: qHTS assay for small molecule agonists of the antioxidant response element (ARE) signaling pathway (AID 743202; active means well fitted activation curve with a large enough effect in the signal ratio in the repeat runs, not every such curve was filed as active; the % refers to the signal ratio; further: potency means the concentration at half of the fitted maximal effect). Summed up:
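Following a 16 h, 37 C exposure of reporter HepG2 cells (ARE-driven beta-lactamase, 2,000 cells/well) to compounds, FRET substrate was applied for 2 h at room temperature and fluorescence intensity recorded.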

Assay [8] is described as follows: qHTS assay for small molecule agonists of the antioxidant response element (ARE) signaling pathway - cell viability counter screen (AID 743203; calls by dose curve; further: nearly all actives have a fitted effect of over 55% in size). Summed up:
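Viability counter screen: CellTiter-Glo luminescence, read after 30 min at room temperature, in ARE-bla HepG2 wells. Compound exposure lasted 16 h at 37C/5% CO2, following a 5 h pre-incubation of the cells after plating.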

A short description of assay [9]: qHTS assay for small molecule activators of the heat shock response signaling pathway - cell viability counter screen (AID 743209). Further: nearly all actives have a fitted effect of over 50% in size. Summed up: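 Cytotoxicity counter screen run in the same wells as the heat-shock bla reporter assay: HeLa HSE-bla cells, 5 h compound exposure at 37 C, viability read by CellTiter-Glo luminescence.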
Assay [10] in a line: qHTS assay for small molecule activators of the heat shock response signaling pathway (AID 743210; active means well fitted activation curve with a large enough effect in the signal ratio in the repeat runs, with a control signal flat, not every such curve was filed as active; the % refers to the signal ratio; further: series mostly up to about 63 µM). Summed up: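 Heat shock element–beta-lactamase HeLa reporter cells; qHTS with compounds for 5 h at 37 C; detection by FRET substrate fluorescence after 2.5 h at RT.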

Several values for one entry are separate records, joined by “and”; a condition that tells them apart may be missing. Equal entries are not always repeated. Records with an inconclusive call do not appear. Activity calls are given as the source filed them. Unless noted, the call rests on the fitted dose curve; in most records, active means well fitted curve in the direction sought with a large enough effect in the repeat runs; inconclusive means weak or mixed curves; inactive means no such curve, though single readings can be large; an effect the other way counts as inactive or inconclusive.

Sequence of Peroxisome proliferator-activated receptor gamma (Homo sapiens) (P37231 whole entry, looked up): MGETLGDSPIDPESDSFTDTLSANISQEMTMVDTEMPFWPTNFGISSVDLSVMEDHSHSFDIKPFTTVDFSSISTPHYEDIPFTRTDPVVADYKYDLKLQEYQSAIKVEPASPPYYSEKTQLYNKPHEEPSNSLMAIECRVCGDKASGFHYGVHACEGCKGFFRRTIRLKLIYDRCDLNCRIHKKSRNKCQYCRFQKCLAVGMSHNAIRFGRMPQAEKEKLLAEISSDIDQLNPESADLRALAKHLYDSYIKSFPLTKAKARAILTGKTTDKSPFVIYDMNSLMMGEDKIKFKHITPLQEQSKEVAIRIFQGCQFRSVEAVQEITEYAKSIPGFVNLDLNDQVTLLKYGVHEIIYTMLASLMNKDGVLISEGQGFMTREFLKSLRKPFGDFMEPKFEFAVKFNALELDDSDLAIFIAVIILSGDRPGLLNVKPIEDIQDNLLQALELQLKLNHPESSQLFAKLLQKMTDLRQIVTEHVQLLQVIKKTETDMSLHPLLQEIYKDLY
Sequence of Aryl hydrocarbon receptor (Homo sapiens) (P35869 whole entry, looked up): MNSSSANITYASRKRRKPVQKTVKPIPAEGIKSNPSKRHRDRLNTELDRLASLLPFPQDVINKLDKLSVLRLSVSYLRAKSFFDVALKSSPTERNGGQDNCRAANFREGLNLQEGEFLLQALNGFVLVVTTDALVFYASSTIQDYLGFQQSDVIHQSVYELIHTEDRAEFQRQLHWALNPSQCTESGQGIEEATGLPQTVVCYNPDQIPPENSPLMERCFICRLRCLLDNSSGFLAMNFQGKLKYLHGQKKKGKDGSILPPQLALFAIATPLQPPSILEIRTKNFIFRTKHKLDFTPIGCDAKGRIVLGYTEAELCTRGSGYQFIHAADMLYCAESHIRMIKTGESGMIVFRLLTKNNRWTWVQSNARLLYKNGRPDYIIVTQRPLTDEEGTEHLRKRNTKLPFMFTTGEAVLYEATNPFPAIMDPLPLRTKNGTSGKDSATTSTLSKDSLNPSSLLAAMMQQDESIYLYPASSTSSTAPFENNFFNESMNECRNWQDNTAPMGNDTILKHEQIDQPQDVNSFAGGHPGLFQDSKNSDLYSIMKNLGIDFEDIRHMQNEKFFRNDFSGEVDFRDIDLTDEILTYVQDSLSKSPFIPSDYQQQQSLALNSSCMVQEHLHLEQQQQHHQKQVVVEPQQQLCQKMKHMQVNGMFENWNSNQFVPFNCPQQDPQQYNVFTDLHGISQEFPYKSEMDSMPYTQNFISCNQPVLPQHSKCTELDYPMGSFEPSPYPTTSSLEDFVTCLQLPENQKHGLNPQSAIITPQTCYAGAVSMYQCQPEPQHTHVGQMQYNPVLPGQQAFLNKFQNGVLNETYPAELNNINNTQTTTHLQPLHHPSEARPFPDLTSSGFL

For `C[N+](C)(C)C`, the Potency entry in assay [1], in assay [2], in assay [3], in assay [4], in assay [5] and in [6] was “inactive” throughout. Further, the Potency entry in [7], in [8] and in assay [9] was “inactive” throughout.
Turning to `O=P(OCCCl)(OCCCl)OCCCl`, the Potency entry in [1], in assay [2], in assay [3], in assay [4], in [5] and in [6] was “inactive” in each case. Besides, the Potency result in assay [7], in [8], in assay [9] and in [10] was “inactive” in each case.
As for `N#CCCCCC#N`, the Potency entry in [1], in [2], in assay [3], in [4], in assay [5] and in assay [6] was “inactive” each time. In addition, the Potency entry in [7], in assay [9] and in assay [10] was “inactive” each time.
As for `O=C1Nc2ccc(Cl)cc2C(c2ccccc2)=NC1O` (centres undefined), the Potency entry in [1], in assay [2], in [3], in [4], in [6] and in assay [7] was “inactive” each time. In addition, the Potency result in assay [8], in assay [9] and in assay [10] was “inactive” throughout. Moreover, the Potency in assay [5] was 44 µM (active).
In the case of `CN(C)c1nc(=O)n(C2CCCCC2)c(=O)n1C`, the Potency result in assay [1], in [2], in [3], in [4], in assay [5] and in assay [6] was “inactive” throughout. Further, the Potency entry in assay [7], in assay [8], in assay [9] and in assay [10] was “inactive” throughout.
`O=S(=O)(O)C(F)(F)C(F)(F)C(F)(F)C(F)(F)C(F)(F)C(F)(F)C(F)(F)C(F)(F)F`: the Potency entry in assay [1], in [2], in assay [3], in assay [4], in assay [5] and in [6] was “inactive” in each case. Also, the Potency entry in assay [7] and in [9] was “inactive” in each case.
With `CCCCOCC1CO1` (centres undefined), the Potency result in [1], in [2], in [3], in assay [4], in [5] and in assay [6] was “inactive” each time. Further, the Potency entry in [7], in assay [8], in assay [9] and in assay [10] was “inactive” in each case.
For `[CH3][Sn]([Cl])([Cl])[Cl]`, the Potency result in assay [1], in [2], in assay [3], in assay [4], in assay [5] and in [6] was “inactive” in each case. Moreover, the Potency entry in assay [7], in [8], in assay [9] and in assay [10] was “inactive” each time.
As for `CCOP(=S)(OCC)SCSC(C)(C)C`, the Potency entry in assay [1], in [2], in assay [3], in assay [4], in assay [5] and in assay [6] was “inactive” in each case. In addition, the Potency entry in assay [7], in [9] and in assay [10] was “inactive” each time.
With `CN(C)P(=O)(N(C)C)N(C)C`, the Potency result in [1], in assay [2], in [3], in [4], in [5] and in assay [6] was “inactive” throughout. The Potency result in [7], in [8], in [9] and in assay [10] was “inactive” throughout.
On to `CCCCCCCCCCCCCl`, for which the Potency entry in assay [1], in [2], in assay [3], in assay [4], in assay [5] and in assay [6] was “inactive” each time. In addition, the Potency entry in assay [7], in [8], in assay [9] and in assay [10] was “inactive” each time.
On to `CCCCC(C#N)(Cn1cncn1)c1ccc(Cl)cc1` (centres undefined), for which the Potency entry in assay [1], in [2], in assay [3], in [4], in [5] and in assay [6] was “inactive” each time. Also, the Potency entry in assay [7], in assay [9] and in assay [10] was “inactive” in each case.
Turning to `O=NN1CCOCC1`, the Potency entry in [1], in [2], in assay [3], in [4], in [5] and in assay [6] was “inactive” throughout. For the same compound, the Potency result in assay [7], in [8], in [9] and in assay [10] was “inactive” each time.
For the compound `Nc1ccc([N+](=O)[O-])cc1N`, the Potency was 30.6 µM (active) in assay [1]; 61.1 µM (active) in [2]; 27.3 µM (active) and 30.6 µM (active) in assay [3]; 0.968 µM (active) in assay [7]. Further, the Potency result in assay [4], in assay [5], in assay [6], in [8] and in [9] was “inactive” throughout.
With `Clc1cccc(Cl)c1`, the Potency entry in assay [1], in [2], in [3], in assay [4], in assay [5] and in [6] was “inactive” throughout. The Potency entry in [7], in assay [8], in assay [9] and in [10] was “inactive” each time.
Regarding `Cc1ccc([N+](=O)[O-])cc1`, the Potency entry in [1], in assay [2], in assay [3], in assay [4], in assay [5] and in assay [6] was “inactive” each time. Also, the Potency result in [7], in assay [9] and in assay [10] was “inactive” throughout.
For the compound `NC(=O)CN1CCCC1=O`, the Potency entry in [1], in assay [2], in [3], in [4], in assay [5] and in assay [6] was “inactive” throughout. Besides, the Potency result in [7], in assay [8], in [9] and in assay [10] was “inactive” in each case.
`CNC(=O)CSP(=S)(OC)OC`: the Potency entry in [1], in [2], in assay [3], in assay [4], in assay [5] and in assay [6] was “inactive” each time. The Potency result in assay [7], in [8], in assay [9] and in [10] was “inactive” in each case.
In the case of `Clc1ccc(C(Cl)(Cl)Cl)cc1`, the Potency entry in assay [1], in assay [2], in assay [3], in assay [4], in assay [5] and in assay [6] was “inactive” throughout. The Potency result in [7], in assay [9] and in [10] was “inactive” each time.
For `c1ccc(C2CO2)cc1` (centres undefined), the Potency result in [1], in [2], in assay [3], in [4], in assay [5] and in assay [6] was “inactive” throughout. In addition, the Potency entry in assay [7], in [8], in assay [9] and in assay [10] was “inactive” in each case.
Turning to `Nc1ncn[nH]1`, the Potency result in assay [1], in [2], in [3], in assay [4], in assay [5] and in [6] was “inactive” each time. The Potency result in assay [7], in assay [8], in [9] and in assay [10] was “inactive” each time.
With `CCCCOC(=O)COC(=O)c1ccccc1C(=O)OCCCC`, the Potency result in assay [1], in assay [2], in [3], in assay [4], in assay [5] and in [6] was “inactive” in each case. The Potency result in [7], in [8], in [9] and in assay [10] was “inactive” throughout.
`CC(C)COC(=O)c1ccccc1C(=O)OCC(C)C`: the Potency result in [1], in assay [2], in assay [3], in [4], in assay [5] and in assay [6] was “inactive” throughout. Besides, the Potency result in assay [7], in assay [8], in [9] and in assay [10] was “inactive” throughout.
Regarding `CCCCCCCCCc1ccc(O)cc1`, in assay [1], the Potency was 55 µM (active). Besides, the Potency entry in [2], in assay [3] and in assay [4] was “inactive” each time.
In the case of `CC1CC(=O)O1` (centres undefined), the Potency entry in assay [1], in assay [2], in assay [3], in assay [4], in [5] and in assay [6] was “inactive” throughout. For the same compound, the Potency result in assay [7], in assay [9] and in assay [10] was “inactive” throughout.
